Pf growth 48h: Primary qHTS for delayed death inhibitors of the malarial parasite plastid, 48 hour incubation. P. falciparum luciferase growth in erythrocytes, 48 h. Potency, µM (highest dose often 28.7 µM), actives largely listed as inhibitors. actives 5.9% (n = 310,000)
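In quantitative HTS format, infected erythrocytes bearing luciferase-reporter parasites were treated for a single generation at 37 C. Luminescence after adding detection reagent served as the growth measure.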
AMA1-RON2 inh: qHTS for Inhibitors of AMA1-RON; Towards Development of Antimalarial Drug Lead: Primary Screen | Plasmodium falciparum AMA1 (3D7) - RON2 peptide interaction | AlphaScreen AMA1-biotinylated RON2 peptide binding | Potency, µM (doses to about 58.2 µM), actives largely listed as inhibitors | actives 0.2% (n = 360,000) | AID 720542, 2013; note: nearly all actives have a fitted effect of over 45% in size
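AMA1 (3D7) with his tag at 25 nM final met compounds first, then biotinylated RON2 peptide at 25 nM; detection used donor plus acceptor beads, 10 µg/mL apiece, read by AlphaScreen after 30 min at room temperature.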
VACV Venus inh: qHTS for Stage-Specific Inhibitors of Vaccinia Orthopoxvirus: Venus Reporter Primary qHTS; Vaccinia virus Venus reporter expression, fluorescence; Potency, µM (series often up to 36.5 µM), usual class: inhibitors; actives 0.46% (n = 330,000); calls by dose curve; tested in A549 cells; note: nearly all actives have a fitted effect of over 30% in size
Vaccinia mCherry: qHTS for Stage-Specific Inhibitors of Vaccinia Orthopoxvirus: mCherry Reporter Primary qHTS | Potency, µM (highest dose often 36.5 µM), usual class: inhibitors | Vaccinia virus mCherry reporter infection, fluorescence | actives 0.63% (n = 310,000) | AID 720579, 2013; calls by dose curve; tested in A549 cells; note: nearly all actives have a fitted effect of over 35% in size
Pf growth 96h: Primary qHTS for delayed death inhibitors of the malarial parasite plastid, 96 hour incubation; P. falciparum luciferase reporter growth, 96 h; Potency, µM (top dose mostly 28.7 µM), actives largely listed as inhibitors; actives 6.9% (n = 320,000)
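Luminescence readout: decreased luciferase signal marks inhibited growth of reporter-expressing P. falciparum in infected red cells (2% hematocrit, 0.05% parasitemia final), exposed to compound two generations (96 h, 37 C, 5% CO2).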
A number is an active result; n = inactive; u = inconclusive; x = no result given; [ ] = another dose, or the depositor's remark. An excerpt weighted towards active compounds, which were near 8.7% of everything screened. Unless noted, calls come from the whole dose curve; as a rule, active = well fitted curve in the direction sought with a large enough effect; inconclusive = small, poorly fitted or top-dose-only effect, or another doubt; inactive = no such curve, though single readings can be large; an effect the other way counts as inactive or inconclusive.

SMILES | Pf growth 48h | AMA1-RON2 inh | VACV Venus inh | Vaccinia mCherry | Pf growth 96h
CN(C)CCN=Cc1c(O)n(-c2cccc3ccccc23)c(=O)[nH]c1=O | n | n | n | n | 10µM
COc1ccc(/C(O)=C/c2nc3ccc(C(=O)NCCc4cccc(C)c4)cc3[nH]c2=O)cc1OC | 4.7µM | n | n | n | u
CC1CCCCN1Cc1c(O)ccc2c(=O)c(-c3ccc(Br)cc3)coc12 (stereo not given) | 7.38µM | n | x | x | 5.86µM
N#Cc1c(N)nc2c(c1-c1cccs1)CCCC2 | n | n | n | n | n
O=S(=O)(Nc1cccc(-c2ccc(N3CCCCCC3)nn2)c1)c1ccccc1F | n | n | n | n | 15µM
Cc1ccc(-n2c(O)c(C=NCCN(C)C)c(=O)[nH]c2=O)cc1 | n | n | n | n | n
O=C(Nc1ccc(Cl)cc1)N1CCN(c2ccc3nnc(-c4ccccc4)n3n2)CC1 | x | x | u | 10µM | x
CC(=O)C1=C(O)C(=O)N(c2cc(C(C)(C)C)on2)C1c1ccc(Br)cc1 (stereo not given) | 10µM | n | x | x | x
O=C(Nc1ccccc1)Nc1nc(-c2ccccc2)cs1 | n | n | x | x | n
Cc1ccc(S(=O)(=O)c2nnn(CC(=O)Nc3ccccc3C)c2N)cc1C | x | x | n | n | x
COc1ccc(NC(=O)CS(=O)CC(=O)NCc2cccc(C(F)(F)F)c2)cc1 (stereo not given) | n | n | x | x | n
Cc1cc(=S)nc(-c2ccccn2)[nH]1 | 10µM | n | n | n | 3.7µM
OC(c1ccc2c(c1)CN(Cc1c[nH]c3ccccc13)CCO2)c1ccccn1 (stereo not given) | x | x | n | n | x
Cc1ccccc1NC(=O)CCCn1nc(C)c2c(C)n(-c3ccccc3)nc2c1=O | n | n | x | x | u
Cc1cccn2c(=O)nc(SCC(=O)N3N=C(c4cccs4)CC3c3ccc(F)cc3)nc12 (stereo not given) | 8.3µM | n | n | n | 3.7µM
O=C1CC[C@@H](CN(Cc2ccccn2)Cc2nc(Cc3ccccc3)no2)N1 | n | n | n | n | 17µM
CCCOc1ccc(CSC2=NCCN2)cc1[N+](=O)[O-] | 15µM | n | n | x | u
NC(=O)c1ccc[n+](Cc2ccc(-c3ccccc3)cc2)c1 | x | n | n | n | 7.4µM
Cn1nc(C(C)(C)C)cc1C(=O)O | n | n | x | x | 9.3µM
CCNC(=S)N(Cc1cc2cc(C)cc(C)c2[nH]c1=O)C1CCCC1 | u | n | n | n | 6.6µM
N#CCCn1cc(C(=O)Nc2ccc([N+](=O)[O-])cc2)c(-c2ccccc2)n1 | n | n | x | x | n
Cn1nc(C(C)(C)C)cc1C(=O)NNC(=O)c1ccc(C(F)(F)F)cc1 | n | n | x | x | n
CCOC(=O)CSCC(=O)N1N=C(c2cccs2)CC1c1ccc(F)cc1 (stereo not given) | n | n | n | n | u
CN(C)c1ccc(N=Nc2ccccc2C(=O)OCC(=O)Nc2ccccc2C(F)(F)F)cc1 | u | 14.1µM | n | n | 9.28µM
O=C(Cc1ccc[nH]c1=O)c1ccc(F)cc1 | x | x | n | n | x
SMILES | Pf growth 48h | AMA1-RON2 inh | VACV Venus inh | Vaccinia mCherry | Pf growth 96h
O=C1N/C(=N/NC(=O)c2cccc3ccccc23)S/C1=C\c1ccccc1OCc1ccccc1 | n | n | x | x | u
CCCC(=O)Nc1ccc(C(=O)/C=C/c2ccc(SC)cc2)cc1 | u | n | u | x | u
CC(=O)Nc1cccc(C(=O)OCc2csc(CC(=O)Nc3ccccc3C)n2)c1 | 9.28µM | n[11.6 µM] | n | n | u
O=C(NC(NC(=S)Nc1c(Cl)cc(Cl)cc1Cl)C(Cl)(Cl)Cl)OCc1ccccc1 (stereo not given) | u | n | u | u | n
Cc1nn(-c2ccccc2)c(C)c1C(=O)NCc1ccc(F)cc1 | n | n | n | n | n
CSc1nnc(-c2cc3ccccc3cc2O)n1C | 2.1µM | n | n | x | x
C=C1C(=O)O[C@@H]2C[C@@H](C)[C@@H]3C=CC(=O)[C@@]3(C)[C@@H](OC(C)=O)[C@H]12 | 2.08µM | n | 7.94µM | 11.2µM | 2.94µM
Nc1ccc(N=Nc2ccccc2)cc1 | n | u | n | u | n
Cc1cc(C)cc(-n2c(C)cc(C(=O)C(=O)Nc3nnc(C)s3)c2C)c1 | x | x | n | n | x
Nc1cc(=O)nc(SCC(=O)Nc2ccc(F)cc2)n1-c1ccccc1Cl | x | x | n | n | x
Cc1ccc(NC(=O)CN(C)C(=O)c2ccc(NS(=O)(=O)c3cccc([N+](=O)[O-])c3)cc2)cc1 | x | n | x | x | x
Cc1ccc(C(=O)N2CCCCC2)cc1NC1=C(Cl)C(=O)N(Cc2ccccc2)C1=O | 4.65µM | n | x | x | 5.22µM
Cc1ccc2c(CN3CC(C)CC(C)C3)cc(=O)oc2c1C (stereo not given) | u | n | n | n | 14.7µM
CCCN1CCN(CCCNC(=O)Cn2c(-c3cccs3)cc3ccccc32)CC1 | x | x | n | n | x
CCC(Sc1nc2ccncc2[nH]1)C(=O)Nc1ccc(F)cc1 (stereo not given) | x | x | n | n | x
NC(=O)c1ccc[n+](CC(=O)c2ccc(Br)cc2)c1 | n | n | n | n | n
Cc1ccc(OCC(=O)Nc2ccc3nc(SCC(=O)N4CCCC4)sc3c2)cc1 | x | x | n | n | x
CC(NS(=O)(=O)c1ccc(OCC(=O)Nc2cccc([N+](=O)[O-])c2)cc1)c1ccccc1 (stereo not given) | 10µM | n | n | u | n
COc1ccc(/C=N/Nc2nc(Nc3ccccc3)nc(N3CCCCC3)n2)c(OC)c1 | u | n | n | n | n
O=C(Nc1ccc(Cl)c(Cl)c1)Nc1nc(-c2ccccc2)cs1 | u | n | n | u | 2.3µM
CCCOc1ccccc1/C=C1\SC(N)=NC1=O | u | n | u | u | 11.7µM
Cc1ccc(/C=N/n2c(-c3ccc(Cl)cc3)n[nH]c2=S)s1 | n | n | n | n | n
Cc1ccc(S(=O)(=O)c2cc(N3CCOCC3)nc(-c3ccccc3)n2)cc1 | u | n | n | n | 8.28µM
CC(C)(C)Nc1nc(Cl)nc(NC2CCCCC2)n1 | n | n | n | n | 13µM
COc1ccc(C2/C=C\CN(S(=O)(=O)c3cccc4cccnc34)CC(=O)N2Cc2ccc(F)cc2)cc1 (stereo not given) | u | n | n | u | 11.7µM
SMILES | Pf growth 48h | AMA1-RON2 inh | VACV Venus inh | Vaccinia mCherry | Pf growth 96h
CC[C@H](C)[C@@H](NC(=O)O[C@@H]1C(=O)c2cc(OC)ccc2O[C@H]1c1ccc(OC)c(Br)c1)C(=O)OC | n | n | n | n | n
CC(C)c1ccc(NC(=O)C(c2ccccc2)N2CCN(C(=O)c3ccco3)CC2)cc1 (stereo not given) | 9.3µM | n | u | n | u
Cc1ccc(NCC(=O)N/N=C/c2cc3ccccc3nc2Cl)cc1 | u | n | x | x | n
Cc1c(C(=O)NCc2cccnc2)oc2ccc(S(=O)(=O)N3CCCC(C)C3)cc12 (stereo not given) | u | n | n | n | 5.9µM
Cc1ccc(-n2cnc3cc(C(=O)NC4CCCCCC4)ccc32)cc1Cl | x | x | n | n | x
COc1cc(/C(C)=N/NC(=O)c2ccc(CSc3nncn3C)cc2)cc(OC)c1OC | n | n | n | n | 13.1µM
